High-throughput results deposited in PubChem BioAssay by National Center for Advancing Translational Sciences (NCATS).
HCMV inh = human cytomegalovirus inhibition | hit rate 4.5% among 410,000 | activity change, negative = inhibition, % at 57.5 µM | AID 1259415 | HFF cells, HCMV-luciferase reporter, 72 h; hits give low values; in the data active = activity change below about -60%; inconclusive = no clear call, values can overlap the other calls; inactive = above about -39%
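After 16 h attachment at 37C, HFF cells received test compound and HCMV-luciferase (1 PFU/cell); reporter luminescence read 72 h later, data normalized against buffer-only and known inhibitor Salinomycin.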
Pf growth 48h = inhibits P. falciparum growth in the first generation, 48 h; P. falciparum luciferase growth in erythrocytes, 48 h; hit rate 5.9% among 310,000; Potency, µM (top dose mostly 28.7 µM), without a hit: at the highest dose activity change, negative = inhibition, hits mostly inhibitors; note: potency is the fitted concentration of half-maximal effect
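First compound was added to culture medium, then infected red cells at 0.1% parasitemia and 2% hematocrit (final). After incubation at 37 C under 5% CO2, luciferase detection reagent was dispensed and light output recorded.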
Sm TGR inh = inhibitors of Schistosoma mansoni thioredoxin glutathione reductase; purified TGR, DTNB reduction, TNB absorbance 405 nm; hit rate 3% among 360,000; Potency, µM (series often up to 114 µM), for the others: at the top dose activity change, negative = inhibition, usual class: inhibitors; Q962Y6; AID 485364; note: potency is the fitted concentration of half-maximal effect; nearly all actives have a fitted effect of over 60% in size
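TGR 20 nM + NADPH 100 uM (dispensed conc.), cpd preinc 15 min RT; start with NADPH (500 uM addition) then DTNB (15 mM addition). Kinetic TNB absorbance, 405 nm filter. Four-parameter Hill fit across titration.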
Pf growth 96h = P. falciparum growth inhibition at 96 hours | P. falciparum luciferase reporter growth, 96 h | Potency, µM (doses to about 28.7 µM), for inactives: top-dose activity change, negative = inhibition, actives largely listed as inhibitors | hit rate 6.9% among 320,000 | AID 504834; note: potency is the fitted concentration of half-maximal effect
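Luminescence readout: decreased luciferase signal marks inhibited growth of reporter-expressing P. falciparum in infected red cells (2% hematocrit, 0.05% parasitemia final), exposed to compound two generations (96 h, 37 C, 5% CO2).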
Giardia FBPA inh-1 = Giardia lamblia aldolase inhibition. Potency, µM (highest dose often 59.6 µM), for inactives: top-dose activity, negative = inhibition, most hits filed as inhibitors. hit rate 0.71% among 290,000. purified Giardia FBPA; note: potency is the fitted concentration of half-maximal effect; nearly all actives have a fitted effect of over 55% in size
Target sequence (A8B2U2 whole entry, looked up): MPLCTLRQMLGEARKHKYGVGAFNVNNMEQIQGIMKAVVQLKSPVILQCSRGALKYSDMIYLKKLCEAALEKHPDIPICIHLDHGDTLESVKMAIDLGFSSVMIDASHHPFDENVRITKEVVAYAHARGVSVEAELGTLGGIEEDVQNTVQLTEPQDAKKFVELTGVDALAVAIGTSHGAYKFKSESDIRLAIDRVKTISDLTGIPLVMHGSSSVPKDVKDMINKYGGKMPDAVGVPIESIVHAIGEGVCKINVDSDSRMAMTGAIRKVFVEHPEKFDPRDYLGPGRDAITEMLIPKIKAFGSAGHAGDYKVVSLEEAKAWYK
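Giardia FBPA (40 nM reagent) was preincubated 10 min at RT with compound (up to 57.5 uM final), then substrate plus GAPDH/TPI/NAD/arsenate coupling system with diaphorase/resazurin was added; resorufin fluorescence (525/598 nm) was read after 20 min.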
Giardia growth = Giardia lamblia growth inhibition; shares compounds with Giardia FBPA inh-1; Giardia lamblia trophozoite growth inhibition; Potency, µM (highest dose often 57.5 µM), for inactives: top-dose activity change, negative = inhibition, most hits filed as inhibitors; hit rate 5% among 1,500;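 note: potency is the fitted concentration of half-maximal effect; trophozoites exposed to compound for 48 h at 37 °C; nearly all actives have a fitted effect of over 70% in size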
Mammalian tox = toxic to mammalian cells in Giardia aldolase counter-screen. Potency, µM (titrated, usually from 57.5 µM), for inactives: at the top dose viability change, negative = toxicity, most hits filed as inhibitors. mammalian cell viability counter-screen, qHTS. hit rate 4% among 1,500. shares compounds with Giardia FBPA inh-1;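 note: Chinese hamster ovary cells used as mammalian cytotoxicity surrogate; viability measured as cellular ATP by luminescence; potency is the fitted concentration of half-maximal effect; compound exposure lasted 48 h before reading; nearly all actives have a fitted effect of over 60% in size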
Giardia FBPA inh-2 = confirmation of Giardia fructose-bisphosphate aldolase inhibitors. shares compounds with Giardia FBPA inh-1. purified Giardia aldolase enzyme activity, qHTS. Potency, µM (doses to about 57.5 µM), inactives show at the top dose activity change, negative = inhibition, usual class: inhibitors. hit rate 5% among 1,500; note: potency is the fitted concentration of half-maximal effect; nearly all actives have a fitted effect of over 45% in size
Rabbit FBPA inh = rabbit FBP aldolase inhibition by Giardia aldolase hits | Rabbit muscle FBPA enzyme inhibition, selectivity counter-screen | Potency, µM (top dose mostly 57.5 µM), without a hit: at the top dose activity, negative = inhibition, usual class: inhibitors | hit rate 4% among 1,500 | shares compounds with Giardia FBPA inh-1 | AID 2794; note: potency is the fitted concentration of half-maximal effect; nearly all actives have a fitted effect of over 60% in size
Target sequence (P00883 whole entry, looked up): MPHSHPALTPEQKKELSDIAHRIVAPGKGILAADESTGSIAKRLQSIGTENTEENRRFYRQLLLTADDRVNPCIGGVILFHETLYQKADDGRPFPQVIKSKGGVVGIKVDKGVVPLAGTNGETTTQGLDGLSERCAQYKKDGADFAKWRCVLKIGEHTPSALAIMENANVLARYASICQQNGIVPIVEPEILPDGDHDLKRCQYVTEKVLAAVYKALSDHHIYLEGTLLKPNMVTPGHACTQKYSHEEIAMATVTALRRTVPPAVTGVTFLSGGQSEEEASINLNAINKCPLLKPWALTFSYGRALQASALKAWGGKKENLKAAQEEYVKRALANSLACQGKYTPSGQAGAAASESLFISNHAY
GAPDH counter = counter-screen for Giardia aldolase inhibitors: GAPDH coupling enzyme | shares compounds with Giardia FBPA inh-1 | Potency, µM (doses to about 57.5 µM), without a hit: at the highest dose activity change, negative = inhibition, hits mostly inhibitors | hit rate 6% among 1,500 | AID 2795 | GAPDH coupling enzyme counterscreen, biochemical, qHTS; note: potency is the fitted concentration of half-maximal effect; nearly all actives have a fitted effect of over 55% in size
The depositor's hits bear a star; ? = inconclusive; . = not tested or not shown; [ ] = another dose, or the depositor's remark. In the library only some 14% were active in any assay of this set; here they are far more common. Unless noted, calls come from the whole dose curve; as a rule, active = well fitted curve in the direction sought with a large enough effect; inconclusive = small, poorly fitted or top-dose-only effect, or another doubt; inactive = no such curve, though single readings can be large; an effect the other way counts as inactive or inconclusive. % is set by controls: 0 for no effect and ±100 for the full control effect.

SMILES | HCMV inh | Pf growth 48h | Sm TGR inh | Pf growth 96h | Giardia FBPA inh-1 | Giardia growth | Mammalian tox | Giardia FBPA inh-2 | Rabbit FBPA inh | GAPDH counter
CCOC(=O)C1CCCN(C(=O)c2cccc(Cl)c2)CC1 (centres undefined) | 2 | . | . | . | . | . | . | . | . | .
CC1=C(C#N)c2nc(N)c(C#N)c(C)c2/C1=C\c1ccc(OCC(=O)O)c(Cl)c1 | -25 | -3% | ? | -4% | 20µM* | ? | -3% | -17% | -12% | -6%
C=CCn1c(COc2cccc3ccc(C)nc23)nnc1SCC(=O)O | 16 | -4% | 14% | 25% | 14µM* | -19% | 9% | -6% | 4% | 2%
Oc1ccccc1CNc1cccc2cccnc12 | -5 | -2% | -3% | -1% | 6.3µM* | -28% | -8% | -20% | -8% | -2%
COc1ccc(CN2CCN(Cc3ccccc3F)CC2)cc1 | ? | 19% | 8% | 24% | 16µM* | 16% | -3% | -1% | 9% | 1%
COc1ccc(OC)c(C(=O)CSc2nnc(-c3cccs3)n2C)c1 | -32 | ? | 0% | . | -12% | . | . | . | . | .
CN(NC(=O)NN(C)C(=O)c1ccccc1)C(=O)c1ccccc1 | -22 | . | . | . | . | . | . | . | . | .
Cc1cc(C)n2c(SCC(=O)Nc3cc(C)on3)nnc2n1 | -14 | 10% | -11% | -26% | -4% | . | . | . | . | .
COc1ccc(C(=O)Nc2ccc(N3CCOCC3)cc2)cc1OC | 8 | 63% | 24% | -11% | -15% | . | . | . | . | .
CCn1c(=O)c(C(=O)CN(C)Cc2cccc(OC)c2OC)c(N)n(Cc2ccccc2)c1=O | -29 | 22% | -1% | 12%[5.75 µM] | 16µM* | 34% | -7% | 2% | 4% | -9%
Nc1nc(NCCCN2CCOCC2)nc(Nc2cccc(F)c2)c1[N+](=O)[O-] | 12 | -14% | 22% | ? | 6% | . | . | . | . | .
O=C(CC1C(=O)OCC2CCCCN21)Nc1ccccc1C(F)(F)F (centres undefined) | 40 | 12% | ? | -52% | 22µM* | 54% | 23% | 5% | 0% | 13%
Cc1sc2ncnc(N3CCC(C(=O)NNC(=O)COc4ccc(Br)cc4)CC3)c2c1C | ? | -9% | 5% | ? | . | . | . | . | . | .
O=C(Nc1n[nH]c(=S)s1)c1ccco1 | 8 | 45% | -2% | 79% | 7.1µM* | -5%[38.3 µM] | 4% | 40µM* | -12% | -21%
CCCCNC(=O)Oc1c(Br)cc2sc(=O)oc2c1Br | . | 5% | 4% | 19% | 16µM* | -15% | 11% | -5% | 1% | -15%
Cn1cc(C(c2ccccc2)c2ccc(Cl)s2)c2ccccc21 (centres undefined) | 22 | . | 2% | . | . | . | . | . | . | .
C=CCNC(=S)NN=C1CCC(c2ccccc2)CC1 (centres undefined) | -38 | ? | -12% | 15% | 7.9µM* | 7%[38.3 µM] | ? | -26% | 5% | 2%
CCc1ccc(CNCc2ccc(OCC(O)CN(C)Cc3ccccc3)cc2)nc1 (centres undefined) | 0 | ? | -18% | ? | -18% | . | . | . | . | .
Cc1cccc(C(=O)NC(=S)NNC(=O)c2ccccc2Cl)c1 | -67* | -4% | -5% | 5% | ? | -16%[38.3 µM] | -27% | 6% | -20% | -19%
CCN(CC(=O)Nc1ccc(NC(C)=O)cc1)CC(=O)Nc1ccc(Cl)c(Cl)c1 | -1 | . | 0% | 17% | 7.9µM* | -6%[10.4 µM] | -6% | 7% | 5% | 5%
O=C(CC(NCc1ccccn1)C(=O)O)Nc1ccccc1Cl (centres undefined) | -5 | -19% | 2% | 20% | 6.3µM* | ? | 9% | 12% | 3% | -1%
COc1ccc2[nH]c(=S)[nH]c2c1 | 14 | 20% | 0% | -3% | 7.1µM* | 2%[10.4 µM] | 2% | 3% | 4% | 4%
Cc1ccc2ncc3c(-c4ccc(F)cc4)nn(CC(=O)Nc4ccccc4C)c3c2c1 | 21 | . | 5% | . | . | . | . | . | . | .
C=C1CCC[C@]2(C)C[C@H]3OC(=O)C(CNCCN(CC)CC)[C@H]3CC12 (some centres undefined) | -21 | ? | 0% | ? | 16µM* | ? | 12% | 1% | 12% | 8%
O=C(O)CSc1nnc(NC(=O)CN2CCOCC2)s1 | -4 | -4% | 6% | 27% | 5µM* | -5% | 0% | 3% | 11% | 11%
SMILES | HCMV inh | Pf growth 48h | Sm TGR inh | Pf growth 96h | Giardia FBPA inh-1 | Giardia growth | Mammalian tox | Giardia FBPA inh-2 | Rabbit FBPA inh | GAPDH counter
COc1ccc(CN2CCN(Cc3ccccc3F)CC2)c(OC)c1 | -31 | -1%[0.00184 µM] | -18% | 6% | 13µM* | 19% | 0% | -3% | 7% | -14%
COc1cccc(=O)c2c(C)n(C)c(C)c12 | -8 | 6% | ? | 377% | ? | . | . | . | . | .
COc1ccc(/C=C2\CCC/C(=C\c3ccc(OC)c(OC)c3OC)C2=O)c(OC)c1OC | 35 | ? | 8% | 21% | 10% | . | . | . | . | .
Cc1ccc(-n2c(O)c(/C=N/NC(=O)c3ccncc3)c(=O)[nH]c2=O)cc1 | -31 | 16% | ? | 35% | -15% | . | . | . | . | .
CNC(=S)NNS(=O)(=O)c1ccc(OC)cc1OC | -28 | -4% | 3% | -20% | 20µM* | 22% | -4% | 2% | 6% | 7%
CC(NC(=O)NNC(N)=S)(C(F)(F)F)C(F)(F)F | -17 | 3% | -5% | -16% | 18µM* | 31% | 9% | 6% | 7% | 8%
Cc1onc(-c2ccccc2Cl)c1C(=O)Nc1ccccc1 | -9 | -10% | -7% | -15% | 0% | . | . | . | . | .
CN(C)c1nc2c(Br)c(Br)c(Br)c(Br)c2[nH]1 | . | . | . | . | -4% | . | . | . | . | .
COC(=O)c1ccc(/C=N/NC(=O)c2ccc3nc[nH]c3c2)cc1 | ? | 11% | -7% | 5% | 15% | . | . | . | . | .
NC(=O)NC(=O)c1nccnc1C(=O)O | -4 | 20% | -7% | 101% | -22% | . | . | . | . | .
COc1cc2c(cc1NC(=O)C(F)(F)F)-c1ccc(NC(=O)C(F)(F)F)cc1C2 | 25 | . | . | . | . | . | . | . | . | .
N#C/C(=C/c1ccco1)C(N)=S | -4 | ? | -1% | ? | 16µM* | ? | 6% | 2% | 2% | 6%
COc1ccc(CN2CCC(N3CC(C)OC(C)C3)CC2)c(OC)c1 (centres undefined) | 8 | 9% | 10% | 30% | ? | 12%[38.3 µM] | 10% | 3% | 4% | 16%
